Assay results published in PubChem BioAssay (EPA / NIEHS).
Records with an inconclusive call do not appear. Active and inactive are the calls of the source. How the source made its calls, unless noted: active means hit-call score of the fitted dose curve at least 0.9, where 1 is the maximum; inactive means score below 0.9.

Tested on: not listed separately
Assay: ATG_M_32_TRANS: Attagene TRANS-FACTORIAL HepG2 Assay for M32 Transcription Factor (Internal Marker) (AID 2282984; active means hit-call score of the fitted dose curve at least 0.9, where 1 is the maximum;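 further: transcript level of a background control reporter unit measured by RT-PCR and capillary electrophoresis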)
Conditions: HepG2 Attagene TRANS M32 internal marker reporter
How it was run: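 HepG2 cells transiently transfected with GAL4-UAS reporter units, dosed for 24 hours. Reporter mRNA quantified by RT-PCR, 6-FAM labelling, HpaI digestion and capillary electrophoresis; internal-marker signal fitted upward relative to DMSO.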

Row | Compound | outcome
1 | CC1(C)CC(=O)CC(C)(C)N1[O] | inactive
2 | SCc1ccco1 | inactive
3 | O=CNC(N1CCN(C(NC=O)C(Cl)(Cl)Cl)CC1)C(Cl)(Cl)Cl (stereo not given) | inactive
4 | Oc1cc(Cl)ccc1Cl | inactive
5 | CSc1nc(N=[N+]=[N-])nc(NC(C)C)n1 | inactive
6 | O=[N+]([O-])O.O=[N+]([O-])O.[Cd] | inactive

Target: Nuclear receptor subfamily 4 group A member 2 (Homo sapiens) (UniProt P43354)
Sequence (P43354 whole entry, looked up): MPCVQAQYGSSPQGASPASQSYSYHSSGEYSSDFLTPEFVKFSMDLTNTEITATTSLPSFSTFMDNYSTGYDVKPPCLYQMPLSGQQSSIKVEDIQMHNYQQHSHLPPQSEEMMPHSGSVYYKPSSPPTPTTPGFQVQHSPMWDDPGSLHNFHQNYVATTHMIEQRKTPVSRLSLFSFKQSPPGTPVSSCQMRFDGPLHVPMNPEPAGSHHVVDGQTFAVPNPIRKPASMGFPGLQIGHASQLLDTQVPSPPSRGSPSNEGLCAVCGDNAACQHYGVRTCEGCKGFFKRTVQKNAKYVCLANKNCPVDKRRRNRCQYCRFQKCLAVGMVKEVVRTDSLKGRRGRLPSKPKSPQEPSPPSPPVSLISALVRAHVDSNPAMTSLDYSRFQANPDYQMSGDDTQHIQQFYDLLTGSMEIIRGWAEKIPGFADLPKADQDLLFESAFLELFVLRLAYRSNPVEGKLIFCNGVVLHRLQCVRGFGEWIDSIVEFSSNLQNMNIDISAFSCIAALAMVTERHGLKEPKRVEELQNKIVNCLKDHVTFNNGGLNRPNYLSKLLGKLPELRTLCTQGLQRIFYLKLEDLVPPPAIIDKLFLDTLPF
Assay: ATG_NURR1_TRANS: Attagene TRANS-FACTORIAL HepG2 Assay for human Nuclear Receptor Related Protein 1 (NURR1) (AID 2282985; active means hit-call score of the fitted dose curve at least 0.9, where 1 is the maximum)
Conditions: HepG2 Attagene TRANS reporter, mRNA readout
How it was run: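 HepG2 cells transiently transfected with NURR1-Gal4 chimera and GAL4-UAS reporter units; after 24 hr compound exposure, reporter mRNA quantified by RT-PCR and capillary electrophoresis; gain of signal fitted against DMSO.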

Row | Compound | outcome | AC50
7 | CCOP(O)OCC | inactive | –
8 | C#CC1(O)CCCCC1 | inactive | –
9 | CCC(C)c1cc(C(C)(C)C)cc(-n2nc3ccccc3n2)c1O (stereo not given) | inactive | –
10 | Nc1c(Cl)c(Cl)c(Cl)c(Cl)c1Cl | inactive | –
11 | COC(=O)c1ccccc1S(=O)(=O)NC(=O)Nc1nc(C)cc(C)n1 | inactive | –
12 | Nc1ccccc1C(=O)OCCc1ccccc1 | inactive | –
13 | O=C(O)CCCc1ccc(N(CCCl)CCCl)cc1 | inactive | –
14 | Nc1cc(Cl)cc(Cl)c1 | inactive | –
15 | COc1ncc(F)c2nc(S(=O)(=O)Nc3c(F)cccc3F)nn12 | inactive | –
16 | COC(C)(C)CCC[C@H](C)C/C=C/C(C)=C/C(=O)OC(C)C | – | 121 µM (active)
17 | [CH3][Sn]([CH3])([Cl])[Cl] | inactive | –
18 | BrCBr | inactive | –
19 | CCc1cccc(C)c1N(C(=O)CCl)[C@@H](C)COC | inactive | –
20 | CC(Cc1ccc(C(C)(C)C)cc1)CN1C[C@@H](C)O[C@@H](C)C1 (stereo not given in full) | – | 33.4 µM (active)
21 | O=C(O)c1cc[c]([Hg][Cl])cc1 | inactive | –
22 | Clc1ccc(-c2ccccc2)cc1 | inactive | –
23 | CN(C)C(=O)C(c1ccccc1)c1ccccc1 | inactive | –
24 | C=CCc1ccc(OC(=O)Cc2ccccc2)c(OC)c1 | inactive | –
25 | O=P(O)(Oc1ccccc1)Oc1ccccc1 | inactive | –
26 | CCC(=O)c1ccc(Cl)cc1 | inactive | –
27 | Cc1ccc(N(SC(F)(Cl)Cl)S(=O)(=O)N(C)C)cc1 | inactive | –
28 | CC1(C)CC(=O)CC(C)(C)N1[O] | inactive | –
29 | SCc1ccco1 | inactive | –
30 | O=CNC(N1CCN(C(NC=O)C(Cl)(Cl)Cl)CC1)C(Cl)(Cl)Cl (stereo not given) | inactive | –
31 | O=[N+]([O-])O.O=[N+]([O-])O.[Cd] | inactive | –

Target: Transcriptional activator Myb (Homo sapiens) (UniProt P10242)
Sequence (P10242 whole entry, looked up): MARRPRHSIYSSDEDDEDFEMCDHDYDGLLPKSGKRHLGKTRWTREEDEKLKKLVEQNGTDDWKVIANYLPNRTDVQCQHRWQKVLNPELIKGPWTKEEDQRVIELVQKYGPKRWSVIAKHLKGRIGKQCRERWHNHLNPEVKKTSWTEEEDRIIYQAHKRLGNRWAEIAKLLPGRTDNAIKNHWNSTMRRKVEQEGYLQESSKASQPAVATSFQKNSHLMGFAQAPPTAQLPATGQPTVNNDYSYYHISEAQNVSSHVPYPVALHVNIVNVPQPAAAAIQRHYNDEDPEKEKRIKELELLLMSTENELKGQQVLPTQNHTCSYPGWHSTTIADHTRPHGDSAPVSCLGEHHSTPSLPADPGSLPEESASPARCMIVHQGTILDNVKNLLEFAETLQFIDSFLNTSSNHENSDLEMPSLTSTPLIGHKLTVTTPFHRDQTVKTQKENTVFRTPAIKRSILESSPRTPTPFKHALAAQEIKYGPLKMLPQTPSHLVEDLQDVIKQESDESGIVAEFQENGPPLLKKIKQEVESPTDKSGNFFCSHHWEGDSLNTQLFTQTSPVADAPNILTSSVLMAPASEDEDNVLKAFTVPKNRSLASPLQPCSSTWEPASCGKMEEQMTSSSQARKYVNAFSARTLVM
Assay: ATG_Myb_CIS: Attagene CIS-FACTORIAL HepG2 Assay for human Myeloblastosis (Myb) Proto-Oncogene Transcription Factor (AID 2282986)
Conditions: HepG2 Attagene CIS-FACTORIAL Myb reporter transcription; actives raise or lower the signal
How it was run: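 Transiently transfected HepG2 cells, treated 24 h. Reporter mRNA quantified by RT-PCR/capillary electrophoresis; bidirectional fit relative to DMSO.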

Row | Compound | outcome | AC50
32 | Nc1ccc(-c2ccc(N)c(N)c2)cc1N | inactive | –
33 | CCOP(O)OCC | inactive | –
34 | C#CC1(O)CCCCC1 | inactive | –
35 | O=c1[nH]c(Cl)c(Cl)cc1Cl | inactive | –
36 | CCC(C)c1cc(C(C)(C)C)cc(-n2nc3ccccc3n2)c1O (stereo not given) | inactive | –
37 | [CH3][Sn]([Cl])([Cl])[Cl] | inactive | –
38 | Nc1c(Cl)c(Cl)c(Cl)c(Cl)c1Cl | inactive | –
39 | COC(=O)c1ccccc1S(=O)(=O)NC(=O)Nc1nc(C)cc(C)n1 | inactive | –
40 | Nc1ccccc1C(=O)OCCc1ccccc1 | inactive | –
41 | N#Cc1cccc(C#N)c1 | inactive | –
42 | O=C(O)CCCc1ccc(N(CCCl)CCCl)cc1 | inactive | –
43 | Nc1cc(Cl)cc(Cl)c1 | inactive | –
44 | COc1ncc(F)c2nc(S(=O)(=O)Nc3c(F)cccc3F)nn12 | inactive | –
45 | COC(C)(C)CCC[C@H](C)C/C=C/C(C)=C/C(=O)OC(C)C | – | 165 µM (active)
46 | [CH3][Sn]([CH3])([Cl])[Cl] | inactive | –
47 | BrCBr | inactive | –
48 | CCc1cccc(C)c1N(C(=O)CCl)[C@@H](C)COC | inactive | –
49 | O=P1(NCCCl)OCCCN1CCCl (stereo not given) | inactive | –
50 | CC(Cc1ccc(C(C)(C)C)cc1)CN1C[C@@H](C)O[C@@H](C)C1 (stereo not given in full) | inactive | –
51 | O=C(O)c1cc[c]([Hg][Cl])cc1 | inactive | –

Row | Compound | outcome | AC50
52 | C[N+](C)(C)CC(=O)O | inactive | –
53 | O=S(=O)(c1ccccc1)c1ccccc1 | inactive | –
54 | Clc1ccc(-c2ccccc2)cc1 | inactive | –
55 | CN(C)C(=O)C(c1ccccc1)c1ccccc1 | inactive | –
56 | C=CCc1ccc(OC(=O)Cc2ccccc2)c(OC)c1 | inactive | –
57 | O=P(O)(Oc1ccccc1)Oc1ccccc1 | inactive | –
58 | CC1CCCC1.[C-]#[O+].[C-]#[O+].[C-]#[O+].[Mn] | inactive | –
59 | O=C(O)COc1ccccc1 | inactive | –
60 | [Cl][Sb]([Cl])[Cl] | inactive | –
61 | CCC(=O)c1ccc(Cl)cc1 | inactive | –
62 | Cc1ccc(N(SC(F)(Cl)Cl)S(=O)(=O)N(C)C)cc1 | inactive | –
63 | CC1(C)CC(=O)CC(C)(C)N1[O] | inactive | –
64 | SCc1ccco1 | inactive | –
65 | O=CNC(N1CCN(C(NC=O)C(Cl)(Cl)Cl)CC1)C(Cl)(Cl)Cl (stereo not given) | inactive | –
66 | Oc1cc(Cl)ccc1Cl | inactive | –
67 | O=[N+]([O-])c1cc(C(F)(F)F)c(Cl)c([N+](=O)[O-])c1Cl | inactive | –
68 | C[C@]12CCC(=O)C(O)=C1CC[C@@H]1[C@@H]2CC[C@]2(C)C(=O)CC[C@@H]12 | inactive | –
69 | CSc1nc(N=[N+]=[N-])nc(NC(C)C)n1 | inactive | –
70 | O=[N+]([O-])O.O=[N+]([O-])O.[Cd] | inactive | –
